Results filed as inconclusive are left out. Entries that show only a call come without a potency. Calls of active or inactive are those of the source. Calls follow the shape of the dose curve; as a rule, active = well fitted curve in the direction sought with a large enough effect; inconclusive = small, poorly fitted or top-dose-only effect, or another doubt; inactive = no such curve, though single readings can be large or run the other way.
Assay: qHTS for differential inhibitors of proliferation of Plasmodium falciparum line 7G8 (AID 1815);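 also: parasite growth measured after three days of incubation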
Conditions: Plasmodium falciparum 7G8 proliferation inhibition; series mostly up to 28.7 µM
Potency is read from the fitted curve at half-maximal effect.

SMILES | Potency
CN(C(=O)CCCOc1ccc2[nH]c(=O)ccc2c1)C1CCCCC1 | 7.08 µM (active)
O=C1NCN(c2ccccc2)C12CCN(CCCC(c1ccc(F)cc1)c1ccc(F)cc1)CC2 | 4.47 µM (active)
NC(Cc1ccc(Cl)cc1)C(=O)O (stereo not drawn) | inactive
COCCOC(=O)C1=C(C)NC(C)=C(C(=O)OC(C)C)C1c1cccc([N+](=O)[O-])c1 (stereo not drawn) | 4.47 µM (active)
CCN(Cc1ccncc1)C(=O)C(CO)c1ccccc1 (stereo not drawn) | inactive
Fc1ccc(C(c2ccc(F)cc2)N2CCN(C/C=C/c3ccccc3)CC2)cc1 | 3.98 µM (active)
CO[C@@]1(NC(=O)CSCC#N)C(=O)N2C(C(=O)O)=C(CSc3nnnn3C)CS[C@@H]21 | inactive
CN(C)C(=O)Oc1ccc[n+](C)c1 | inactive
C[C@H](CS)C(=O)N1CCC[C@H]1C(=O)O | inactive
CCOC(=O)C1=C(C)NC(C)=C(C(=O)OC)C1c1cccc(Cl)c1Cl (stereo not drawn) | 12.6 µM (active)
Cc1ccc(S(=O)(=O)NC(=O)NN2CCCCCC2)cc1 | inactive
CNCCC(Oc1ccccc1OC)c1ccccc1 (stereo not drawn) | 3.55 µM (active)
CC(C(=O)O)c1ccc(CC2CCCC2=O)cc1 (stereo not drawn) | inactive
c1ccc2c(c1)CCCC2C1=NCCN1 (stereo not drawn) | inactive
OCCN1CCN(CC/C=C2/c3ccccc3Sc3ccc(C(F)(F)F)cc32)CC1 | 2.51 µM (active)
Nc1c2c(nc3ccccc13)CCCC2O (stereo not drawn) | inactive
CCNC(=O)N1CCN(CCCC(c2ccc(F)cc2)c2ccc(F)cc2)CC1 | 1.58 µM (active)
CCN(CC)CC(=O)Nc1c(C)cccc1C | inactive
C(=C\c1ccccc1)/CN1CCN(C(c2ccccc2)c2ccccc2)CC1 | 3.98 µM (active)
Cc1nc2c([nH]1)c(=O)n(C)c(=O)n2Cc1ccco1 | inactive
COCCc1ccc(OCC(O)CNC(C)C)cc1 (stereo not drawn) | inactive
c1cc(CN2CCCCC2)cc(OCCCNc2nc3ccccc3s2)c1 | 7.08 µM (active)

Assay: qHTS for differential inhibitors of proliferation of Plasmodium falciparum line GB4 (AID 1816);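 also: parasite growth measured after 72 h incubation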
Conditions: Potency: Plasmodium falciparum GB4 proliferation inhibition; series mostly up to 28.7 µM

SMILES | Potency
CCCCNC(=O)NS(=O)(=O)c1ccc(C)cc1 | inactive
O=C1NCN(c2ccccc2)C12CCN(CCCC(c1ccc(F)cc1)c1ccc(F)cc1)CC2 | 8.91 µM (active)
NC(Cc1ccc(Cl)cc1)C(=O)O (stereo not drawn) | inactive
COCCOC(=O)C1=C(C)NC(C)=C(C(=O)OC(C)C)C1c1cccc([N+](=O)[O-])c1 (stereo not drawn) | 10 µM (active)
CCN(Cc1ccncc1)C(=O)C(CO)c1ccccc1 (stereo not drawn) | inactive
Fc1ccc(C(c2ccc(F)cc2)N2CCN(C/C=C/c3ccccc3)CC2)cc1 | 4.47 µM (active)
CO[C@@]1(NC(=O)CSCC#N)C(=O)N2C(C(=O)O)=C(CSc3nnnn3C)CS[C@@H]21 | inactive
CC(=O)OCC1=C(C(=O)O)N2C(=O)[C@@H](NC(=O)Cc3cccs3)[C@H]2SC1 | inactive
CN(C)C(=O)Oc1ccc[n+](C)c1 | inactive
C[C@H](CS)C(=O)N1CCC[C@H]1C(=O)O | inactive
CCOC(=O)C1=C(C)NC(C)=C(C(=O)OC)C1c1cccc(Cl)c1Cl (stereo not drawn) | 12.6 µM (active)
Cc1ccc(S(=O)(=O)NC(=O)NN2CCCCCC2)cc1 | inactive
CC(C(=O)O)c1ccc(CC2CCCC2=O)cc1 (stereo not drawn) | inactive
OC(CCN1CCCCC1)(c1ccccc1)C1CCCCC1 (stereo not drawn) | 10 µM (active)
OCCN1CCN(CC/C=C2/c3ccccc3Sc3ccc(C(F)(F)F)cc32)CC1 | 2.24 µM (active)
CCNC(=O)N1CCN(CCCC(c2ccc(F)cc2)c2ccc(F)cc2)CC1 | 1.12 µM (active)
C(=C\c1ccccc1)/CN1CCN(C(c2ccccc2)c2ccccc2)CC1 | 8.91 µM (active)
Cc1nc2c([nH]1)c(=O)n(C)c(=O)n2Cc1ccco1 | inactive
CN(C)CCN(Cc1cccs1)c1ccccn1 | 5.62 µM (active)
c1cc(CN2CCCCC2)cc(OCCCNc2nc3ccccc3s2)c1 | 6.31 µM (active)

Assay: qHTS for differential inhibitors of proliferation of Plasmodium falciparum line 3D7 (AID 1876)
Conditions: P. falciparum 3D7 proliferation inhibition; series mostly up to 28.7 µM

SMILES | Potency
CCCCNC(=O)NS(=O)(=O)c1ccc(C)cc1 | inactive
O=C1NCN(c2ccccc2)C12CCN(CCCC(c1ccc(F)cc1)c1ccc(F)cc1)CC2 | 2 µM (active)
NC(Cc1ccc(Cl)cc1)C(=O)O (stereo not drawn) | inactive
COCCOC(=O)C1=C(C)NC(C)=C(C(=O)OC(C)C)C1c1cccc([N+](=O)[O-])c1 (stereo not drawn) | 7.94 µM (active)
CCN(Cc1ccncc1)C(=O)C(CO)c1ccccc1 (stereo not drawn) | inactive
Fc1ccc(C(c2ccc(F)cc2)N2CCN(C/C=C/c3ccccc3)CC2)cc1 | 12.6 µM (active)
CC(=O)Oc1cc(C(C)C)c(OCCN(C)C)cc1C | inactive
CO[C@@]1(NC(=O)CSCC#N)C(=O)N2C(C(=O)O)=C(CSc3nnnn3C)CS[C@@H]21 | inactive
CC(=O)OCC1=C(C(=O)O)N2C(=O)[C@@H](NC(=O)Cc3cccs3)[C@H]2SC1 | inactive
CCn1ccnc1CC1COc2ccccc2O1 (stereo not drawn) | inactive
CN(C)C(=O)Oc1ccc[n+](C)c1 | inactive
Cc1nnc(SCC2=C(C(=O)O)N3C(=O)[C@@H](NC(=O)Cn4cnnn4)[C@H]3SC2)s1 | inactive
C[C@H](CS)C(=O)N1CCC[C@H]1C(=O)O | inactive
CCOC(=O)C1=C(C)NC(C)=C(C(=O)OC)C1c1cccc(Cl)c1Cl (stereo not drawn) | 8.91 µM (active)
Cc1ccc(S(=O)(=O)NC(=O)NN2CCCCCC2)cc1 | inactive
CC(C(=O)O)c1ccc(CC2CCCC2=O)cc1 (stereo not drawn) | inactive
OC(CCN1CCCCC1)(c1ccccc1)C1CCCCC1 (stereo not drawn) | 10 µM (active)
c1ccc2c(c1)CCCC2C1=NCCN1 (stereo not drawn) | inactive
OCCN1CCN(CC/C=C2/c3ccccc3Sc3ccc(C(F)(F)F)cc32)CC1 | 2.51 µM (active)
CCNC(=O)N1CCN(CCCC(c2ccc(F)cc2)c2ccc(F)cc2)CC1 | 0.891 µM (active)
CCN(CC)CC(=O)Nc1c(C)cccc1C | inactive
Cc1cc(C)c(/C=C2\C(=O)Nc3ccccc32)[nH]1 | inactive
Cc1nc2c([nH]1)c(=O)n(C)c(=O)n2Cc1ccco1 | inactive
CN(C)CCN(Cc1cccs1)c1ccccn1 | inactive
COCCc1ccc(OCC(O)CNC(C)C)cc1 (stereo not drawn) | inactive
c1cc(CN2CCCCC2)cc(OCCCNc2nc3ccccc3s2)c1 | 2.51 µM (active)
